Assay [1] deals with Lysosomal acid glucosylceramidase (Homo sapiens) (UniProt P04062). Nature of the assay: Glucocerebrosidase-p2 (AID 348; in the data active = potency below about 10 µM; note: potency is the fitted concentration of half-maximal effect). Particulars: purified GBA, blue fluorogenic substrate, 40 min. A digest of the protocol:
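Compounds titrated from 0.6 nM upwards against 0.2 nM enzyme in pH 5.9 citric acid/KH2PO4, taurocholate, tween-20; blue fluorogenic substrate 80 uM, 40 min room temperature, stopped and read Ex 365/Em 440 for AC50.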

Assay [2] in a line: AP1 Signaling Pathway (AID 357).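 Note: ME-180 reporter cells stimulated with EGF at its EC50 level; % is set by controls: 0 for no effect and ±100 for the full control effect.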 The settings on record: ME-180 AP-1-bla reporter, EGF-induced, beta-lactamase ratio, 5 h; at 7.69 µM (top of the series) unless noted. A digest of the protocol:
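First, ME-180 AP-1-bla cells were cultured overnight at 37 °C in low-serum Opti-MEM. Next, titrated compounds with EC50 EGF were incubated 5 hours. Finally, CCF4 was added for 2.5 hours and the 460/530 nm ratio recorded.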

Assay [3] addresses Cytochrome P450 1A2 (Homo sapiens) (UniProt P05177). Nature of the assay: p450-cyp1a2 (AID 410; calls by dose curve; note: potency is the fitted concentration of half-maximal effect;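 for activity change, negative = inhibition: -100% = full effect of reference inhibitor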). Particulars: recombinant CYP1A2, luciferin-ME demethylation, luminescence; series mostly up to 11.4 µM. A digest of the protocol: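 Human CYP1A2 (20nM) demethylated Luciferin-ME at its Km (100uM) in 100mM KPO4. After 10 min compound preincubation, NADPH regeneration ran the reaction 60 min at room temperature. Luciferin was read by luminescence, normalized to 57 uM furafylline.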

A short description of assay [4]: NFAT Signaling Pathway (AID 444).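 Note: carbachol stimulus at about its EC50 of 1 µM final; % is set by controls: 0 for no effect and ±100 for the full control effect.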 The settings on record: Jurkat NFAT-bla M1, carbachol, beta-lactamase ratio, 5 h; at 7.69 µM (top of the series) unless noted. A digest of the protocol: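 Jurkat cells carrying an NFAT-driven β-lactamase reporter and co-transfected muscarinic M1 receptor were treated with compound plus carbachol (1 uM final, an EC50 level) for 5 h at 37 °C. CCF4 loading followed for 1 h at RT; 460/530 nm ratio gave %activity.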

Assay [5] in a line: Stat Signaling Pathway (AID 446).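 Note: ME-180 cervical cancer cells given 40 pM IL-6 alongside compound; SIE-controlled beta-lactamase reporter measured as 460/530 nm FRET emission ratio; % is set by controls: 0 for no effect and ±100 for the full control effect.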 Particulars: ME-180 SIE beta-lactamase reporter, IL-6 stimulated, 5 h; at 7.69 µM (top of the series) unless noted. A digest of the protocol: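 ME-180 cells carrying a SIE-driven beta-lactamase reporter are stimulated with 40 pM IL-6 for 5 h at 37C in the presence of compound. The 460/530 nm FRET substrate ratio is read after 2.5 h at RT. Data are normalised to 300 pM IL-6 and to 125 nM JAK inhibitor controls.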

Assay [6] concerns the target Glucocorticoid receptor (Homo sapiens) (UniProt P04150). Kind of assay: GR-GFP Redistribution (AID 450;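 active = compounds whose dose series gives a full or clear partial fitted curve of increased nuclear translocation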; note: potency is the fitted concentration of half-maximal effect). The settings on record: U2OS GR-GFP nuclear translocation, laser cytometry, 2 h.
Assay [7] has the same target. Nature of the assay: GR-EFC Redistribution (AID 451; calls by dose curve; note: potency is the fitted concentration of half-maximal effect). The settings on record: CHO-K1 GR-EFC translocation, beta-gal luminescence, 2 h. A digest of the protocol: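 CHO-K1 cells stably expressing nuclear-localized β-gal enzyme acceptor and GR fused C-terminally to the enzyme donor fragment; ligand-driven nuclear translocation restores β-gal by complementation. Compounds titrated up to 46 uM final, 2 h at 37 °C; luminescence read.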

Assay [8] has as its target Mitogen-activated protein kinase 10 (Mus musculus) (UniProt Q61831). Kind of assay: JNK3 AlphaScreen Assay (AID 530).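 Note: kinase came from lysate of stimulated human HepG2 cells; signal reports phosphorylation of biotinylated GST-cJun 1-79 at Ser73 with 10 µM ATP; % is set by controls: 0 for no effect and ±100 for the full control effect.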 The settings on record: JNK3 lysate, c-Jun phosphorylation; series mostly up to 11.4 µM. A digest of the protocol:
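JNK3 came from HepG2 lysates pre-activated with IL-1beta and TNF-alpha and phosphorylated biotinylated GST-cJun (1-79) at 10 uM ATP, pH 7.6, room temperature. Compounds were titrated. AlphaScreen signal used anti-phospho-cJun (Ser73) antibody.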

Assay [9] has as its target 3',5'-cyclic-AMP phosphodiesterase 4B (Homo sapiens) (UniProt Q07343). Kind of assay: qHTS Assay for Inhibitors of PDE-IV (AID 607; active = well fitted activation curve with a large enough effect in the main read-out, with a control signal flat, not every such curve was filed as active; note: % of control where 0% means no effect). Particulars: HEK293 ACTOne CNG channel cells, membrane potential fluorescence; series mostly up to 22.9 µM. A digest of the protocol:
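HEK293 ACTOne cells with CNG channel (1000/well), endogenous PDE4; membrane potential dye, compounds up to 22.9 uM final. Fluorescence Ex 535/Em 590; RO 20-1724 (100 uM final) as reference.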
Background: In qHTS, concentration-response curves come from the screen itself.

Assay [10] deals with Cytochrome P450 2C9 (Homo sapiens) (UniProt P11712). Kind of assay: qHTS Assay for Inhibitors and Substrates of Cytochrome P450 2C9 (AID 883; active = well fitted curve in the direction sought with a large enough effect; an effect the other way counts as inactive or inconclusive; note: nearly all actives have a fitted effect of over 60% in size; note: potency is the fitted concentration of half-maximal effect). Particulars: recombinant CYP2C9, luciferin-H luminescence, 60 min; series mostly up to 11.4 µM. A digest of the protocol: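 A luminogenic readout tracked human CYP2C9 (10nM) converting deoxyluciferin (100uM, at KM) in 25mM KPO4 during 60 min at 37C with regenerated NADPH. Values normalized to 57uM sulphaphenazole as complete inhibition.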

Assay [11] concerns the target Cytochrome P450 2D6 (Homo sapiens) (UniProt P10635). Kind of assay: qHTS Assay for Inhibitors and Substrates of Cytochrome P450 2D6 (AID 891; active = well fitted curve in the direction sought with a large enough effect; an effect the other way counts as inactive or inconclusive;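 note: luciferin methyl ether substrate demethylated by CYP2D6 with NADPH regeneration; % is set by controls: 0 for no effect and ±100 for the full control effect; nearly all actives have a fitted effect of over 60% in size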). Particulars: recombinant CYP2D6, luciferin-ME EGE luminescence; series mostly up to 11.4 µM. A digest of the protocol:
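Human CYP2D6 (5 nM) with 30 uM Luciferin-ME EGE (at Km) in 100 mM KPO4, compound preincubated 10 min, then NADPH regeneration system for 60 min at room temperature. Luciferin read by luminescence; normalized to 1.43 uM quinidine.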

Assay [12] has as its target Cytochrome P450 2C19 (Homo sapiens) (UniProt P33261). Kind of assay: qHTS Assay for Inhibitors and Substrates of Cytochrome P450 2C19 (AID 899; active = well fitted curve in the direction sought with a large enough effect; an effect the other way counts as inactive or inconclusive; note: nearly all actives have a fitted effect of over 60% in size; note: potency is the fitted concentration of half-maximal effect). Particulars: recombinant CYP2C19, luciferin-H EGE luminescence; series mostly up to 11.4 µM. A digest of the protocol:
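NADPH-dependent conversion of Luciferin-H EGE (10uM, at KM) by 5nM enzyme in 50mM KPO4, 60 min at 37C following 10 min compound preincubation. Stopped with luciferin detection buffer; luminescence read after 20 min.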

Assay [13] addresses Cytochrome P450 3A4 (Homo sapiens) (UniProt P08684). Kind of assay: qHTS Assay for Activators of Cytochrome P450 3A4 (AID 885; active = well fitted curve in the direction sought with a large enough effect; an effect the other way counts as inactive or inconclusive; note: nearly all actives have a fitted effect of over 65% in size). Particulars: recombinant CYP3A4, Luciferin-PPXE luminescence, 60 min; series mostly up to 11.4 µM. A digest of the protocol: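 Human CYP3A4 (20 nM) with Luciferin-PPXE at 25 uM (its KM) in 200 mM KPO4; 10 min compound preincubation, then NADPH regeneration and 60 min reaction at RT. Luciferin read by luminescence; normalized to 57 uM ketoconazole full inhibition.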

Assay [14] shares this target. Kind of assay: qHTS Assay for Inhibitors and Substrates of Cytochrome P450 3A4 (AID 884; active = well fitted curve in the direction sought with a large enough effect; an effect the other way counts as inactive or inconclusive; note: % is set by controls: 0 for no effect and ±100 for the full control effect; nearly all actives have a fitted effect of over 50% in size). The settings on record: recombinant CYP3A4, Luciferin-PPXE luminescence; series mostly up to 57.1 µM. A digest of the protocol: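 20 nM human CYP3A4 with 25 uM Luciferin-PPXE (at KM) in 200 mM KPO4, preincubated 10 min with compound; NADPH regeneration started a 60 min RT reaction. Luciferin detected by luminescence, normalized to 57 uM ketoconazole as full inhibition.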

A short description of assay [15]: qHTS Assay for Identification of Small Molecule Agonists for Hypoxia Response Element Signaling Pathway (AID 914; active = well fitted activation curve with a large enough effect in the signal ratio, with a control signal flat, not every such curve was filed as active; the % refers to the signal ratio; note: % of control where 0% means no effect). Particulars: ME-180 (cervical carcinoma) HRE-bla reporter, beta-lactamase ratio, CoCl2, 17 h; activation: stronger effect = higher value. A digest of the protocol:
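HRE-bla ME-180 cells, overnight plating in Opti-MEM with 0.5% dialyzed FBS; cpd titration + EC50 CoCl2, 17 h, 37 degrees Celsius; CCF4 2.5 h RT; 460/530 nm ratio; AC50.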

Unmarked numbers belong to inactive results. Inconclusive results are not listed. Active and inactive are the calls of the source. Unless noted, calls come from the whole dose curve; as a rule, active = well fitted curve in either direction with a large enough effect (not every such curve was filed as active); inconclusive = small, poorly fitted or top-dose-only effect, or another doubt; inactive = flat fitted curve, though single readings scatter. Where only a bound is given, the exact number is not on record here.

Chain of Cytochrome P450 2C9 (Homo sapiens) (P11712 whole entry, looked up): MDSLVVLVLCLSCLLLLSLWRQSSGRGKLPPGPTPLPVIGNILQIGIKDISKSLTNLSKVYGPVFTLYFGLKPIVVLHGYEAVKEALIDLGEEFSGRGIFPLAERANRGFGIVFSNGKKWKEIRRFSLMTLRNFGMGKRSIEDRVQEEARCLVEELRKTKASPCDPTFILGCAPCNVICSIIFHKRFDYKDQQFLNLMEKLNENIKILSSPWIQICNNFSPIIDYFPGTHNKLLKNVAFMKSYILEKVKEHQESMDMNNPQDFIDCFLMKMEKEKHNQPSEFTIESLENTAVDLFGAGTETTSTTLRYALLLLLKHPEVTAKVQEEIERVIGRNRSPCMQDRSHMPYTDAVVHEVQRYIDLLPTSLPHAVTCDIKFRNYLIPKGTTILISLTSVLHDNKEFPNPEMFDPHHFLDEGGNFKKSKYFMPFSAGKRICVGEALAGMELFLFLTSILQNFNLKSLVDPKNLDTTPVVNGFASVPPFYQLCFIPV
Chain of Lysosomal acid glucosylceramidase (Homo sapiens) (P04062 whole entry, looked up): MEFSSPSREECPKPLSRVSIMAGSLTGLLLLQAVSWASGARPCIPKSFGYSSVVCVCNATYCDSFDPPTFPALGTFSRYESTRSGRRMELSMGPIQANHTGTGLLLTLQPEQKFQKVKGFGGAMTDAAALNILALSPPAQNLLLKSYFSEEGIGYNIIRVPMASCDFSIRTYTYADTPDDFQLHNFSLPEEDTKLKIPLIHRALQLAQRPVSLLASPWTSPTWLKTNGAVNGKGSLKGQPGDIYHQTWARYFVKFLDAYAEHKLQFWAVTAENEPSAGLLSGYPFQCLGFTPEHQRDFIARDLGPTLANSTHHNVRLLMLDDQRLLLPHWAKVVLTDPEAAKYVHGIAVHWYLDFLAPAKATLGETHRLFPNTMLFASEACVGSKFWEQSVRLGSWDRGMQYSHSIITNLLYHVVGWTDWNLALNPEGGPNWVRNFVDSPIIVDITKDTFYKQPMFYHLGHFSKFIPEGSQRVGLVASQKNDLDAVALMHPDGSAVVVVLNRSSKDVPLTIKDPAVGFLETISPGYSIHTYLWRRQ
Chain of 3',5'-cyclic-AMP phosphodiesterase 4B (Homo sapiens) (Q07343 whole entry, looked up): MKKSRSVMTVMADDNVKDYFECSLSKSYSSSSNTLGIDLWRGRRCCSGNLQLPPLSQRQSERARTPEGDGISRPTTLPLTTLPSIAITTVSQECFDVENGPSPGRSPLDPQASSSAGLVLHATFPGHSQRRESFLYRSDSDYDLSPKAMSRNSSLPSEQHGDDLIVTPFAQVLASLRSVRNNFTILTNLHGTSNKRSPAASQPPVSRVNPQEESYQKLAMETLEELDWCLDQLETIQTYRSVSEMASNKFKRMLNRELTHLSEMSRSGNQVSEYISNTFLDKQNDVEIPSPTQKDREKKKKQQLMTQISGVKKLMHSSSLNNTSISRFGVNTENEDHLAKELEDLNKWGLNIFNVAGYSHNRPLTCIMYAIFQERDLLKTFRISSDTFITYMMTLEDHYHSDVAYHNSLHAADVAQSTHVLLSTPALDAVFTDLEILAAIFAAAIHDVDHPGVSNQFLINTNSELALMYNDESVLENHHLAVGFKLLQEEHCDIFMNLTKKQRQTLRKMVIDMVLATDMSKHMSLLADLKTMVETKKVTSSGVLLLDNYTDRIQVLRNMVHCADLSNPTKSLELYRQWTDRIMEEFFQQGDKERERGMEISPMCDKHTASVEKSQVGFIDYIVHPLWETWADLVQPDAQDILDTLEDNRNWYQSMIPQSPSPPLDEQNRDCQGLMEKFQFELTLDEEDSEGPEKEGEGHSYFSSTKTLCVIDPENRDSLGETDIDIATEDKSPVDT
Chain of Glucocorticoid receptor (Homo sapiens) (P04150 whole entry, looked up, the tested form may be a part): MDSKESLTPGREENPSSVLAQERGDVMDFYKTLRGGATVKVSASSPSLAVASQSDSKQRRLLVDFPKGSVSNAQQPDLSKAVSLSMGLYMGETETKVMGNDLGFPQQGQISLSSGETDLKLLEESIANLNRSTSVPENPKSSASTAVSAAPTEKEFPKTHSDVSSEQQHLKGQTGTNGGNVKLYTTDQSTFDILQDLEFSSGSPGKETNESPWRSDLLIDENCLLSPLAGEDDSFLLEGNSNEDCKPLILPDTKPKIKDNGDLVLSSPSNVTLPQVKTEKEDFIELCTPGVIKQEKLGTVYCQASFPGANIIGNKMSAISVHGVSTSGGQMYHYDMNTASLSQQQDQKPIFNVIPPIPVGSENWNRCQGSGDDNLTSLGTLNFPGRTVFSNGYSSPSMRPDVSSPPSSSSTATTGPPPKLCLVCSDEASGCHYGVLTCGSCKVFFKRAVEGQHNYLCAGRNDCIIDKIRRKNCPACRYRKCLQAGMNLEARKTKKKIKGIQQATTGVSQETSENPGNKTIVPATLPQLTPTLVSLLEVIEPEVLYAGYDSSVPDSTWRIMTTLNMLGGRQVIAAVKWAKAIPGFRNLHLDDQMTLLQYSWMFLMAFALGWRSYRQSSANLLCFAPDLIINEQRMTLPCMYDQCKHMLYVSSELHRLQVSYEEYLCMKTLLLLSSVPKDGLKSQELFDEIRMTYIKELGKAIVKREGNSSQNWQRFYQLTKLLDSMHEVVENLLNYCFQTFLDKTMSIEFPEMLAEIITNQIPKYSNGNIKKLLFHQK
Chain of Cytochrome P450 2D6 (Homo sapiens) (P10635 whole entry, looked up): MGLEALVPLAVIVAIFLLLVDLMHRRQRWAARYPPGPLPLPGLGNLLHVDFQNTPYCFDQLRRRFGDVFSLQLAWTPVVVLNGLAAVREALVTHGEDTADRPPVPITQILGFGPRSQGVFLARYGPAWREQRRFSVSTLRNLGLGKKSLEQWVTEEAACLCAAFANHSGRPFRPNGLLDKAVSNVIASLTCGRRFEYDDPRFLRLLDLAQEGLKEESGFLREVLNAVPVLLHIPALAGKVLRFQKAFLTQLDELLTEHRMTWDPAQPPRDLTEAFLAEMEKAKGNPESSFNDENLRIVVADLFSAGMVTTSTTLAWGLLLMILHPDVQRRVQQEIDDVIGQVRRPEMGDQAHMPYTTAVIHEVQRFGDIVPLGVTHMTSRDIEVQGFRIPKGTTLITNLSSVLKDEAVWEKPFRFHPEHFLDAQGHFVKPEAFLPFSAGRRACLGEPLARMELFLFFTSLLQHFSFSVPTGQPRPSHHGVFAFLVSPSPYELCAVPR
Chain of Cytochrome P450 1A2 (Homo sapiens) (P05177 whole entry, looked up): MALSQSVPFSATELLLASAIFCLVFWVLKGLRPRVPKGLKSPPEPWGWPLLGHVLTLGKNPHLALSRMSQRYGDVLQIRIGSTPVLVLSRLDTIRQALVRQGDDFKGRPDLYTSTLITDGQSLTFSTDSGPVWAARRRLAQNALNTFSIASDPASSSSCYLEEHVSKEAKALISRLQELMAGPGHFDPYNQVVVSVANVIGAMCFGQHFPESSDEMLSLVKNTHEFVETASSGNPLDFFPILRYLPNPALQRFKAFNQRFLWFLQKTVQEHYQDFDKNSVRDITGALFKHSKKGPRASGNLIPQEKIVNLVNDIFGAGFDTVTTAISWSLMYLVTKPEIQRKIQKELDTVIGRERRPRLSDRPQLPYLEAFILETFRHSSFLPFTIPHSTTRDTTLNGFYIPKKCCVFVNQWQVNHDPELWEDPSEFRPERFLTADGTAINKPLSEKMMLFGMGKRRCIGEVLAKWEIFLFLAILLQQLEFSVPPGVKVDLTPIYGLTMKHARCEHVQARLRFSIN
Chain of Cytochrome P450 3A4 (Homo sapiens) (P08684 whole entry, looked up): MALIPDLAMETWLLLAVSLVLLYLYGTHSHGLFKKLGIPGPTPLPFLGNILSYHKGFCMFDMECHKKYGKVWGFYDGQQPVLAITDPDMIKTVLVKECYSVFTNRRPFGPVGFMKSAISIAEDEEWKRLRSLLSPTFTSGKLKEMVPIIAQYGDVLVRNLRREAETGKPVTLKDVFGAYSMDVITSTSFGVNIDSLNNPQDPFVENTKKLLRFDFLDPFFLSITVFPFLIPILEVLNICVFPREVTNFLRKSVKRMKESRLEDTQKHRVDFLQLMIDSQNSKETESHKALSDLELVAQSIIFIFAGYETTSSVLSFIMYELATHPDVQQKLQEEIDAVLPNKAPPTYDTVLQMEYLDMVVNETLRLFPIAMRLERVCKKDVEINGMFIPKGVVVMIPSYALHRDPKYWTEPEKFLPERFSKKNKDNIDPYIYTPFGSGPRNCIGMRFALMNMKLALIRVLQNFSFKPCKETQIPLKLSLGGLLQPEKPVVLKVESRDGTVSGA
Chain of Cytochrome P450 2C19 (Homo sapiens) (P33261 whole entry, looked up): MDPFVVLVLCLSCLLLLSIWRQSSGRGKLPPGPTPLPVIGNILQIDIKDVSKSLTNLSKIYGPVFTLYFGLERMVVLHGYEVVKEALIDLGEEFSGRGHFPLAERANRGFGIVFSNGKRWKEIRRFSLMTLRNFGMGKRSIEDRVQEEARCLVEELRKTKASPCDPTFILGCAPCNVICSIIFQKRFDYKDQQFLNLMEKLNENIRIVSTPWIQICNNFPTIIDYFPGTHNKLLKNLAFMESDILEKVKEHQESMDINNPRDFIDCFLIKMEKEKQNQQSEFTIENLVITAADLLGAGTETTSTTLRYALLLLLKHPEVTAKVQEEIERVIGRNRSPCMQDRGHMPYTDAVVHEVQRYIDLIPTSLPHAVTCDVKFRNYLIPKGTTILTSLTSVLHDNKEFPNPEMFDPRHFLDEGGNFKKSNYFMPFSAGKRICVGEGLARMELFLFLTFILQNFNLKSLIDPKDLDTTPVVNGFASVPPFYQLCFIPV

Take `Nc1ncnc2nc[nH]c12.Nc1ncnc2nc[nH]c12.[Cl][Pt]([Cl])([Cl])[Cl]`: the Potency in [1] was > 11.4 µM; in assay [6] it was > 46 µM; in [7] it was > 9.22 µM. The activity change, negative = inhibition in assay [2] is -1.02%; in [3] it was 13.2% [at 2.29 µM]; in assay [4] it was 4.22%. In [5], the activity, negative = inhibition is -3.14%. Moreover, the Potency entry in assay [8], in assay [9], in assay [10], in assay [11] and in assay [12] was “inactive” throughout.

On to `Cc1c(Cl)cccc1NC(=O)C[C@H]1Sc2ccccc2NC1=O`, for which the Potency was > 11.4 µM in [1], > 46 µM in [6] and > 9.22 µM in [7]. Also, the activity change, negative = inhibition in assay [2] was -17.8%; in [3], -23.2% [at 2.29 µM]; in assay [4], 7.2%. In assay [5], the activity, negative = inhibition is 6.79%. Also, the Potency entry in [8], in assay [9], in assay [10] and in assay [13] was “inactive” each time.

As to `C[C@H]1C[C@@H]2[C@H]3CCC4=CC(=O)C=C[C@@]4(C)[C@]3(Cl)[C@@H](Cl)C[C@]2(C)[C@]1(O)C(=O)COP(=O)(O)O`, the results for the Potency in [1], in assay [6] and in [7] were > 11.4 µM, 0.0275 µM (active) and 7.37 µM (active), respectively. In addition, the activity change, negative = inhibition in assay [2] was -4.94%; in assay [4], 9.07%. Besides, the Potency entry in assay [3], in assay [8], in assay [9], in assay [10], in assay [11] and in [12] was “inactive” in each case. Moreover, the activity, negative = inhibition in [5] is 2.85%.

On to `COc1cccc2[nH]c(-c3ccccn3)nc12`, for which the Potency was > 11.4 µM in [1]; 794 nM (active) in assay [3]; > 46 µM in assay [6]; > 9.22 µM in assay [7]; 2.51 µM (active) in assay [12]. For the same compound, the activity change, negative = inhibition in assay [2] was -2.26%; in assay [4], 1.67%. Besides, the activity, negative = inhibition in assay [5] is 4.98%. The Potency result in [8], in assay [9], in [10] and in [13] was “inactive” throughout.

Take `BrC(c1cccc2ccccc12)c1cccc2ccccc12`: the Potency is > 11.4 µM in [1]; 1260 nM (active) in assay [3]; > 46 µM in assay [6]; > 9.22 µM in [7]; 3.16 µM (active) in assay [10]; 1.26 µM (active) in [12]. Further, the results for the activity change, negative = inhibition in assay [2] and in assay [4] were 0.329% and -5.96%, respectively. In assay [5], the activity, negative = inhibition is -2.07%. For the same compound, the Potency result in assay [8] and in [9] was “inactive” throughout.

Regarding `COc1ccc(CCCC(=O)O)c(C)c1`, the Potency in assay [1] is > 11.4 µM; in assay [6], > 46 µM; in assay [7], > 9.22 µM. For the same compound, the activity change, negative = inhibition in [2] is 1.4%; in [4], -4.8%; in [14], -0.798% [at 11.4 µM]. The Potency entry in assay [3], in assay [8], in assay [9], in assay [10], in assay [11] and in [12] was “inactive” throughout. In assay [5], the activity, negative = inhibition was -0.975%. In addition, in assay [15], the activation is -8.35%.

Values taken from PubChem BioAssay (NCATS).
